Shown are actives, neighbours in structure and some others; about 1.2% of the full set was active somewhere.
GSH fluor: compound fluoresces at 488/530 nm on GSH beads; GSH beads flow cytometry, compound fluorescence 488/530 nm; active compounds read high; fluorescence (KMESF) at 10 µM; actives 0.25% (n = 190,000); in the data active = fluorescence above about 89;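 note: glutathione beads carrying GST-tagged Bcl family fusion proteins plus one bare bead set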
Avidin fluor: avidin bead compound fluorescence profile. Avidin beads, compound fluorescence 488/530 nm, flow cytometry; active compounds read high. actives 0.38% (n = 220,000). fluorescence (KMESF) at 10 µM; in the data active = fluorescence above about 47
RGS8-Gao reg: human RGS8-Galphao interaction regulation; P09471; multiplexed bead flow cytometry, RGS8-Galphao binding; actives lie on both sides; response (percent of control binding), % at 10 µM; actives 0.34% (n = 220,000); AID 1423; in the data active = response below about 60% or above about 140%; inactive = in between;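 note: Galphao activated as the GDP aluminium fluoride complex binding bead-coupled RGS8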
Target sequence (P09471 whole entry, looked up): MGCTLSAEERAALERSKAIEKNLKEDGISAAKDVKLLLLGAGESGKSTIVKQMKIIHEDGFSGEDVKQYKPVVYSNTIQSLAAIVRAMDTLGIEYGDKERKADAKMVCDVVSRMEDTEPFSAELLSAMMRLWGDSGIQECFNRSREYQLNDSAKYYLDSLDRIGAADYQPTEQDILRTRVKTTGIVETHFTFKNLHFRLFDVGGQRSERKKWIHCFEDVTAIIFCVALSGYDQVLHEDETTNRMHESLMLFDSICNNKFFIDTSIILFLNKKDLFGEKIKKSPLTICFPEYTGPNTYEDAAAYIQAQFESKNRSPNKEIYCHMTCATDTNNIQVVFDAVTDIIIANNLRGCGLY
RGS4-Gao reg: modulates binding of RGS4 to human Galphao | P09471 | Multiplexed bead flow cytometry; actives lie on both sides | binding response (% of control), % at 10 µM | actives 0.33% (n = 220,000) | AID 1415; in the data active = binding response below about 49% or above about 150%; inactive = in between;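 note: fluorescent Galphao activated with aluminum fluoride binding bead-coupled RGS4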
RGS7-Gao: human RGS7-Galphao interaction regulation. P09471. Multiplexed bead flow cytometry, RGS7-Galphao binding; actives lie on both sides. binding response (% of control), % at 10 µM. actives 0.35% (n = 220,000); in the data active = binding response below about 49% or above about 150%; inconclusive = no clear call, values can overlap the other calls; inactive = in between;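 note: fluorescent Galphao held in activated GDP-AlF4 state binding bead-coupled RGS7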
RGS16-Gao: modulates binding between human RGS16 and Galphao; AID 1441; bead-based flow cytometry RGS16-Galphao binding, fluorescence; actives lie on both sides; O15492+P09471; actives 0.38% (n = 220,000); binding response (% of control), % at 10 µM;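 note: Galphao activated by GDP with aluminum fluoride before binding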
RGS-Gao: modulates binding between human RGS4 and Galphao | shares compounds with RGS16-Gao | multiplexed bead flow cytometry, RGS–Galpha-o binding | RGS4–Galpha-o binding response, % at 10 µM | actives 99% (n = 1,600) | AID 1504;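 note: fluorescently labeled Galpha-o bound to GDP with aluminium fluoride binding biotinylated RGS beads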
Biotin-avidin: counter-screen: compounds disrupting biotin binding to avidin beads; inhibition, % at 10 µM; shares compounds with RGS16-Gao; streptavidin beads, fluorescein-biotin binding, flow cytometry; 1,700 tested, under 10 active;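 active = inhibition above 50%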;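 note: median green fluorescence of gated singlet beads compared with DMSO control wells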
RGS8-Gao confirm: confirmation of regulators of human RGS8-Galphao interaction; shares compounds with RGS16-Gao; bead-based flow cytometry RGS8-Galphao binding, fluorescence; actives lie on both sides; binding response (% of control), % at 10 µM; actives 3% (n = 1,700); AID 1836; in the data active = binding response below about 72% or above about 130%; inactive = in between;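 note: Galphao activated as GDP AlF4 complex before binding bead RGS8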
RGS7-Gao single: RGS7-Galphao interaction regulation, single point confirmation. shares compounds with RGS16-Gao. bead-based flow cytometry RGS7-Galphao binding; actives lie on both sides. response (percent of control binding), % at 10 µM. actives 7.8% (n = 1,700); in the data active = response below about 75% or above about 130%; inactive = in between;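 note: fluorescent Galphao activated with GDP and aluminum fluoride binding bead-coupled RGS7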
RGS16-Gao conf: confirmation of regulators of human RGS16-Galphao interaction. shares compounds with RGS16-Gao. bead-based flow cytometry, RGS16-Galphao binding; actives lie on both sides. response (% of control binding), % at 10 µM. actives 4% (n = 1,700); in the data active = response below about 74% or above about 130%; inactive = in between;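 note: Galphao activated as the GDP aluminium fluoride complex binding bead-coupled RGS16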
RGS4-Gao single: RGS4-Galphao interaction regulation, single point confirmation; shares compounds with RGS16-Gao; RGS4-Galphao binding, multiplexed bead flow cytometry; actives lie on both sides; binding response (% of control), % at 10 µM; actives 4% (n = 1,700); in the data active = binding response below about 74% or above about 130%; inactive = in between
RGS19-Gao conf: confirmation of regulators of human RGS19-Galphao interaction | bead-based flow cytometry RGS19-Galphao binding; actives lie on both sides | shares compounds with RGS16-Gao | response (percent of control binding), % at 10 µM | AID 1841 | actives 5% (n = 1,700); in the data active = response below about 50% or above about 160%; inactive = in between
Target sequence (P09471 whole entry, looked up): as above
Target sequence (P49795 whole entry, looked up): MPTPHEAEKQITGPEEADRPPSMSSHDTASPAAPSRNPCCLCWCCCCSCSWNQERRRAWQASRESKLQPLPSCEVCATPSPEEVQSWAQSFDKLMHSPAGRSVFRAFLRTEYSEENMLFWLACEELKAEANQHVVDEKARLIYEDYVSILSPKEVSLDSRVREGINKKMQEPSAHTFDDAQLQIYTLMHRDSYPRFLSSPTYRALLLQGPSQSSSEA
A number is an active result; 0 = inactive; ? = inconclusive; - = no result given; [ ] = another dose, or the depositor's remark. Unless noted, the rule behind the calls is not given here.

SMILES	GSH fluor	Avidin fluor	RGS8-Gao reg	RGS4-Gao reg	RGS7-Gao	RGS16-Gao	Biotin-avidin	RGS8-Gao confirm	RGS7-Gao single	RGS16-Gao conf	RGS4-Gao single	RGS19-Gao conf	others
Cc1sc2nc(CN3CCOCC3)nc(N3CCOCC3)c2c1C	0	0	143[activator]	0	0	0	0	0	0	0	0	0	RGS-Gao=116
O=[N+]([O-])c1cc2c(cc1/C=N/n1c(-c3ccccn3)n[nH]c1=S)OCO2	0	0	0	0	0	-3.6	0	0	0	0	0	0	RGS-Gao=86
Cc1cccc(Oc2sc(C(=O)c3ccccc3)c(N)c2C#N)c1	0	0	0	0	0	0	-	-	-	-	-	-
O=C(Cc1csc(Nc2nc(=S)[nH]c3ccccc23)n1)N1CCN(c2cccc(C(F)(F)F)c2)CC1	0	0	0	0	0	0	-	-	-	-	-	-
CC(=O)Nc1cccc(OCC(=O)Nc2ccccc2)c1	0	0	0	0	0	0	-	-	-	-	-	-
NS(=O)(=O)c1ccc(CCNS(=O)(=O)c2ccc(Cl)nc2)cc1	-	0	0	0	?	0	-	-	-	-	-	-
CC(C)c1cccc(C(C)C)c1OCCCCN1CCCC1	0	-	-	-	-	-	0	0	0	0	0	0
Oc1c(Cl)cc(Cl)c2cccnc12	0	0	0	0	0	0	-	-	-	-	-	-
CCOc1ccc(C(=O)N[C@H](C(=O)Nc2cccc(S(=O)(=O)N3CCCCC3)c2)C(C)C)cc1	0	0	0	0	0	4.6	0	0	0	0	0	0	RGS-Gao=90
c1ccc(-c2csc(Nc3ccc4c(c3)OCCO4)n2)cc1	0	0	55	0	50	0	0	0	0	0	0	0	RGS-Gao=91
CCOc1ccc(C2NC(=O)NC(C)=C2C(=O)OC)cc1C (stereo unspecified)	0	-	-	-	-	-	0	0	0	0	0	0
O=c1[nH]c(-c2ccccn2)nc2ccccc12	0	0	0	0	0	0	-	-	-	-	-	-
CC(=O)C(C(C)=O)c1c(Cl)c(O)c(O)c2c(C(=O)c3ccccc3)coc12	0	0	0	0	0	0	-	-	-	-	-	-
O=C(c1nc2ccccn2c1CNCCOc1cccnc1)N1CCOCC1	0	0	0	0	0	0	-	-	-	-	-	-
CS(=O)(=O)N1CCN(c2ccccc2F)CC1	0	0	0	0	0	0	-	-	-	-	-	-
COC(OC)c1ccnc(-c2ccc(OC(=O)c3ccccc3)cc2)n1	0	0	0	0	?	0	-	-	-	-	-	-
COc1ccc(NC(=O)Cn2cnc3ccccc3c2=O)cc1OC	0	0	0	0	0	0	-	-	-	-	-	-
CCOC(=O)c1c(C)oc2ccc(NS(=O)(=O)c3cccs3)cc12	0	0	0	0	0	0	-	-	-	-	-	-
O=C(NCc1ccc2c(c1)OCO2)c1cccc([N+](=O)[O-])c1	0	-	-	-	-	-	0	0	0	0	0	0
COc1cc(/C=N/NC(=O)c2ccc(-n3cccc3)cc2)ccc1O	0	0	14.2	15.8	16.0	0	0	0	0	0	0	0
CCCCCC(=O)NC(=S)Nc1ccc(NC(=O)c2ccco2)cc1	0	0	0	0	0	178.9[activator]	0	0	0	0	0	0	RGS-Gao=110.5
Cn1c(SCC(=O)NCCN2C(=O)CSC2=O)nnc1-c1ccccc1	0	138	0	0	213.4[activator]	0	0	0	0	0	0	0	RGS-Gao=123.8
CCN(CC)C(=O)C(=O)c1cccn1-c1c(Cl)cccc1C#N	0	109	0	0	157.8[activator]	0	0	0	0	0	0	0	RGS-Gao=112.3
CN1CCC(N(C)C(=O)c2cc(=O)c3ccccc3o2)CC1	0	0	0	0	0	0	-	-	-	-	-	-
COC(=O)c1ccc(C(NC(=O)c2cccnc2)NC(=O)c2cccnc2)cc1	0	0	0	0	?	0	-	-	-	-	-	-
SMILES	GSH fluor	Avidin fluor	RGS8-Gao reg	RGS4-Gao reg	RGS7-Gao	RGS16-Gao	Biotin-avidin	RGS8-Gao confirm	RGS7-Gao single	RGS16-Gao conf	RGS4-Gao single	RGS19-Gao conf	others
Cc1ccc(F)cc1NC(=O)N1c2ccccc2NC(=O)CC1C (stereo unspecified)	-	0	0	0	?	0	-	-	-	-	-	-
CC(O)c1cccc(NC(=O)CCCc2ccccc2)c1 (stereo unspecified)	0	0	0	0	0	0	-	-	-	-	-	-
COc1cccc(C2C(C(=O)c3cc4cccc(OC)c4o3)=C(O)C(=O)N2c2cc(C)on2)c1OC (stereo unspecified)	0	0	34	-0.4	11	1.2	0	0	0	0	0	0
CCN(CC)c1ccc(NC(=O)Cn2c(C(C)NC(=O)c3ccc(C)cc3)nc3ccccc32)cc1 (stereo unspecified)	0	0	0	212.0[activator]	152.7[activator]	191.7[activator]	0	0	0	127.7[activator]	0	259.0[activator]
Cc1cccn2c(CN3CCNC(=O)CC3)c(C(=O)N(C)CCc3ccccc3)nc12	0	0	0	0	0	0	-	-	-	-	-	-
C=CCn1c(Cc2c[nH]c3ccccc23)n[nH]c1=S	0	0	0	0	0	0	-	-	-	-	-	-
O=C(CC(C(=O)N1CCc2ccccc21)n1ccnc1)NCc1ccccc1 (stereo unspecified)	0	0	143[activator]	0	0	0	0	0	0	0	0	0	RGS-Gao=115
COc1ccc(NC(=S)Nc2ccccc2)c(OC)c1	0	0	0	0	0	0	-	-	-	-	-	-
CCN(CC)S(=O)(=O)c1cc(C(=O)Oc2cccc(-c3cnc4ccccc4n3)c2)ccc1Br	0	0	11.4	-29.9	-8.5	-28.6	0	0	0	0	0	0
CC(=O)Nc1ccc(NC(=S)Nc2ccc(F)cc2)cc1	0	0	0	0	?	0	-	-	-	-	-	-
CC(C)c1nc(SCC(=O)Nc2ccc3c(c2)OCCO3)n[nH]1	0	0	0	0	0	0	-	-	-	-	-	-
Cn1c(N)c(C(=O)CCl)c(=O)n(C)c1=O	0	0	0	0	0	0	-	-	-	-	-	-
Cc1ccc(NC(=O)Nc2ccccc2CC[N+](=O)[O-])cc1	0	0	149[activator]	0	0	0	0	0	0	0	0	0	RGS-Gao=117
